# Measurements published in PubChem BioAssay AID504444 (National Center for Advancing Translational Sciences (NCATS), 2011).
# In all, about 360,000 compounds went through this assay and about 7,500 (2.1%) were called active. Roughly 20% stayed inconclusive and do not appear here. The call rests on the fitted dose curve; in most records, active means well fitted inhibition curve with a large enough effect; inconclusive means small, poorly fitted or top-dose-only effect, or effect the other way; inactive means flat fitted curve, though single readings scatter. What follows is part of a selection rich in actives, with near analogues and random picks from the rest. A call without a number means that no potency is given here.
# Experiment: Nrf2 qHTS screen for inhibitors; further: nearly all actives have a fitted effect of over 60% in size
# Conditions: A549 ARE-Fluc reporter, luciferase luminescence, 18-24 h; series mostly up to 46 µM
# Summary of the method: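 Nrf2 function is reported as luminescence of an ARE-controlled luciferase in A549 cells. Compounds were tested at several concentrations, and a CellTiter-Fluor read on the same wells flagged cytotoxicity.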
# Potency means the concentration at half of the fitted maximal effect.
row,SMILES,Potency
1,Cc1nnc(SCC(=O)N2CCN(c3ccccc3)CC2)n1-c1ccccc1,inactive
2,O=C(Cc1ccc(Br)cc1)N1CCN(c2ccccn2)CC1,inactive
3,CC(C)Cn1c(N)c(C(=O)COC(=O)C2CCCN2C(=O)c2cccs2)c(=O)n(C)c1=O (stereo not given),inactive
4,CCc1ccnc(NC(=O)Nc2ccc(OCc3ccccc3)cc2)c1,inactive
5,COc1ccc(CCNC(=O)CSc2nnc3ccc(-c4ccncc4)nn23)cc1,inactive
6,O=C(Nc1ccncc1)c1c(F)cccc1F,9.2 µM (active)
7,Cc1cc(Cl)ccc1OCC(=O)N(Cc1ccc(N(C)C)cc1)C1CCS(=O)(=O)C1 (stereo not given),inactive
8,Cc1ccc(S(=O)(=O)N(C)CC(=O)NCC(c2ccc(F)cc2)N2CCOCC2)cc1 (stereo not given),inactive
9,O=C(CNC(=O)c1ccc(Cl)cc1Cl)OC(C(=O)Nc1cc(C(F)(F)F)ccc1Cl)c1ccccc1 (stereo not given),inactive
10,O=C(NNC(=S)Nc1ccccc1)c1cccc(S(=O)(=O)N2CCOCC2)c1,inactive
11,CCCN(c1ccc(C(C)C)cc1)S(=O)(=O)c1c(C)[nH]c(=O)[nH]c1=O,5.8 µM (active)
12,COCCOC(=O)c1[nH]c2c(c1C)C(=O)CC(c1ccc(OC)cc1)C2 (stereo not given),inactive
13,COc1ccc(S(=O)(=O)N2CCc3ccccc32)cc1C(=O)Nc1cc(S(C)(=O)=O)ccc1Cl,inactive
14,CCC(CC)COC(=O)C1=C(C)NC(=O)NC1c1ccc([N+](=O)[O-])cc1 (stereo not given),25.9 µM (active)
15,O=C(COc1ccc(Cl)cc1)Nc1ccc(-c2nc3cc(Cl)ccc3o2)c(O)c1,inactive
16,CN1CCN(C2(CNC(=O)COc3ccc(C(C)(C)C)cc3)CCCCC2)CC1,inactive
17,Cc1ccc(NC(=O)C(C)Sc2nnc(C3CC3)n2C2CC2)cc1S(=O)(=O)N1CCOCC1 (stereo not given),inactive
18,COc1ccccc1N1CCN(S(=O)(=O)c2ccc(Cl)cc2)CC1,inactive
19,Cc1cccc(N2CCN(C(=O)c3oc(=O)c4ccccc4c3-c3ccccc3)CC2)c1C,inactive
20,C/C(CC(=O)Nc1ccc(C)cc1C)=N\NC(=O)C(C)C,inactive
21,Cc1ccc(NC(=O)C2CCC(C(C)(C)C)CC2)cc1S(=O)(=O)N1CCOCC1 (stereo not given),20.6 µM (active)
22,CCCCN(C(=O)CSCc1ccc(C)cc1)c1c(N)n(Cc2ccccc2)c(=O)[nH]c1=O,inactive

row,SMILES,Potency
1,COc1cc2c(cc1OC)C(c1ccncc1)CC(=O)N2 (stereo not given),inactive
2,O=C(Nc1cccc(Cl)c1)OCc1ccccn1,inactive
3,O=C(NCc1cccs1)C1CCN(S(=O)(=O)c2ccc3c(c2)OCCO3)CC1,inactive
4,Cc1ccc2nc(/C(C#N)=C/c3ccccc3F)[nH]c2c1,inactive
5,Cc1ccc(-c2nn(C(C)(C)C)c3ncnc(N)c23)cc1,18.4 µM (active)
6,O=C(CSc1nnc(-c2ccccc2F)o1)Nc1cccc(C(F)(F)F)c1,inactive
7,O=c1[nH]c(=O)c2nc3ccccc3nc2[nH]1,inactive
8,N#Cc1ccc(Oc2ccc(C(F)(F)F)cc2NC(=O)c2ccc(F)cc2)cc1,inactive
9,CCNC(=O)N(CC)C[C@H]1N[C@@](CC)(C(=O)OC)[C@H]2C(=O)N(Cc3ccccc3)C(=O)[C@@H]12,inactive
10,CN(C)C(=S)N=c1ssc(=S)n1Cc1ccco1,inactive
11,O=C(c1c(F)cccc1Cl)N1CCN(c2ccccn2)CC1,inactive
12,O=C1c2ccccc2C2=Nc3ccccc3SC(c3ccccc3F)C12 (stereo not given),23.1 µM (active)
13,COc1cc(C(=O)NNC(=O)c2ccc(S(=O)(=O)N3CCCCC3)cc2)cc(OC)c1OC,inactive
14,C=CC[C@H](CC(=O)OC(C)(C)C)C(=O)OC[C@H]1CCCN1C(=O)[C@H](CC=C)CC(=O)N(CCO)Cc1ccccc1,inactive
15,O=[N+]([O-])c1ccc(N=NNc2ccc([N+](=O)[O-])cc2)cc1,inactive
16,COc1ccc(-c2noc(CCC(=O)N(C)c3ccccc3C)n2)cc1,20.6 µM (active)
17,CN1CCN(S(=O)(=O)c2ccc(N3CCN(c4ccccc4O)CC3)c([N+](=O)[O-])c2)CC1,14.6 µM (active)
18,COc1ccc(NC(C)=O)cc1NC(=O)CN1CCN(c2ccccn2)CC1,inactive
19,Cn1nc(-c2ccccc2)c(CO)c1Sc1ccccc1,25.9 µM (active)
20,COc1ccc(NC(=O)CN2CCCN(Cc3ccccc3)S2(=O)=O)cc1,inactive
21,CC(=O)N1c2ccc(S(=O)(=O)N3CCC(C(=O)N4CCN(c5ccccc5)CC4)CC3)cc2CC1C (stereo not given),inactive
22,O=C(OCC#CCSc1nnc(-c2ccco2)o1)c1ccc(F)cc1,inactive

row,SMILES,Potency
1,Cc1ccc(-c2nn(CCC(=O)Nc3ccc(OC(F)(F)F)cc3)c(=O)c3ccccc23)cc1,inactive
2,Cc1ccc(-n2ncc3c2CCCC3NC(=O)c2cnccn2)cc1C (stereo not given),20.6 µM (active)
3,CC(C)(C)OC(=O)C[C@H]1C/C=C\C[C@@H](CC(=O)N[C@H](CO)Cc2ccccc2)C(=O)NC[C@@H](c2ccccc2)OC1=O,inactive
4,COc1cccc(Oc2ccc(N)cc2)c1,inactive
5,O=C(N/N=C/c1cccnc1)c1ccc(NC(=O)c2ccc(F)cc2)cc1,inactive
6,Cc1nn(-c2ccc(F)cc2)c(Cl)c1/C=C(/CCC(=O)O)c1nc2ccccc2s1,inactive
7,COc1ccccc1CNC(=O)C1CCN(S(=O)(=O)c2ccc3c(c2)CC(C)N3C(=O)C2CC2)CC1 (stereo not given),inactive
8,COc1ccc(NC(=O)NC(C)c2c(-n3cccc3)sc(C)c2C)cc1OC (stereo not given),20.6 µM (active)
9,Cc1ccc(NC(=O)c2oc3ccccc3c2NC(=O)Cc2cccs2)cc1,inactive
10,COc1cccc2c1cc1c(=O)n(CC(=O)N3CCN(c4ccccc4)CC3)nc(C)n12,inactive
11,Cc1ccc(NS(=O)(=O)c2cc3c(cc2Br)NC(=O)CO3)cc1C,inactive
12,CCOC(=O)N1CCN(C(=O)c2ccc(S(=O)(=O)Nc3cccc(C(F)(F)F)c3)cc2)CC1,18.4 µM (active)
13,CN(C)c1nc(N)nc(CSc2ccccn2)n1,inactive
14,Cc1cc(-c2ccc(C)c(S(=O)(=O)NCCCN(Cc3ccccc3)C(C)C)c2)on1,inactive
15,COc1ccc(NC(=O)c2cnc(NS(=O)(=O)c3ccccc3)nc2)cc1,inactive
16,COCCNC(=O)CSc1nc(-c2ccccc2)[nH]c1-c1ccc(C)cc1,inactive
17,N#CCCN(C(=O)COC(=O)c1ccc2c(c1)OCCO2)c1ccccc1,inactive
18,COc1ccccc1CNC(=O)C(Cc1ccccc1)NS(=O)(=O)c1ccc2c(c1)oc(=O)n2C (stereo not given),inactive
19,O=C(Nc1nnc(S(=O)(=O)N2CCCc3ccccc32)s1)c1cccc(F)c1,inactive
20,COc1ccc(NC(=O)CNC(=O)Cc2ccccc2)cc1OC,inactive
21,C=CCn1c(SCc2cccc(F)c2)nc2cc(C(=O)N3CCC(C(N)=O)CC3)ccc2c1=O,inactive
22,CC1(C)CC(N2CCN(C(c3ccccc3)c3ccccc3)CC2)=CC(=[N+]2CCCCC2)C1,7.31 µM (active)

row,SMILES,Potency
1,COc1cc2c(cc1OC)C(Cc1cc(OC)c(OC)cc1[N+](=O)[O-])=NCC2,inactive
2,Cc1ccc(S(=O)(=O)NC(=O)Nc2nc(-c3ccc(F)c(F)c3)cs2)cc1,inactive
3,CC(C)(C)C(=O)Nc1cccc(-c2ccc[nH]2)n1,inactive
4,CCOc1ccc(NC(=O)c2cn(C3CCCCC3)c(=O)c3c2c2ccccc2n3C)cc1,inactive
5,COc1cccc(-c2nnc3n(CCc4ccccc4)c(=O)c4ccccc4n23)c1O,inactive
6,O=C(O)/C=C\C(=O)Nc1ccc(OCc2ccccc2)cc1,inactive
7,CCc1ccccc1OCC(=O)Nc1ccc(C)c(S(=O)(=O)N2CCCCCC2)c1,25.9 µM (active)
8,CC(C)S(=O)(=O)c1csc(NC(=O)Nc2ccc(Cl)cc2)c1Cl,20.6 µM (active)
9,CCC(=O)Nc1nc2ccccc2n1Cc1ccccc1C,inactive
10,COc1ccccc1CNC(=O)c1ccc(-n2c(C)cc3c2CCCC3)cc1,inactive
11,c1ccc(-c2nc(NCc3ccco3)c3ccccc3n2)cc1,inactive
12,C=CC(COCc1ccccc1)N(CC(=O)OC)S(=O)(=O)c1cc(Br)ccc1OC (stereo not given),inactive
13,O=S(=O)(Nc1ccccn1)c1ccc(Oc2ccccc2)cc1,inactive
14,C[n+]1ccc(/C=C/c2c[nH]c3ccccc23)cc1,0.82 µM (active)
15,Cc1cccc(NC(=O)CN(c2ccc(C(C)C)cc2)S(=O)(=O)c2c(C)nn(C)c2C)c1C,inactive
16,O=[N+]([O-])c1ccccc1/C=C/CN1CCC(O)CC1,inactive
17,Cc1cccc(NC(=O)c2cccc(S(=O)(=O)N3CCCC3)c2)n1,inactive
18,COC(=O)Cc1ccc(Oc2ncc(C(F)(F)F)cc2Cl)cc1,inactive
19,O=[N+]([O-])c1ccc(NS(=O)(=O)c2ccccc2)c(Cl)c1,11.6 µM (active)
